Measurements taken from the supplement of paper PMC12340641.
Structures can show the parent of a compound that is named as a salt.

system: HEK293FT dCK*-IKZF1; assay: relative growth recovery (pomalidomide 10 uM = 100%, DMSO = 0%); higher = more growth rescue (IKZF1 fusion degradation); settings: compound concentration: 5 uM; AraC concentration: 0.3 uM; overnight pretreatment + 4 days AraC
Outline: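 On day 5, whole-well imaging was used to count Hoechst 33342-stained nuclei of HEK293FT cells stably carrying a deoxycytidine kinase–IKZF1 fusion. These cells had received 5 μM compound 2 h after seeding, followed after overnight at 37 °C by a nucleoside suicide substrate at 0.3 μM plus medium for 4 days. Growth recovery was normalised on each plate against a reference degrader and vehicle, which defined 100% and 0%, and values are duplicate means from separate days.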

Compound | relative growth recovery
CO[C@H]1/C=C/O[C@@]2(C)Oc3c(C)c(O)c4c(O)c(cc(O)c4c3C2=O)NC(=O)/C(C)=C\C=C\[C@H](C)[C@H](O)[C@@H](C)[C@@H](O)[C@@H](C)[C@H](OC(C)=O)[C@@H]1C [Rifamycin SV Sodium] | 0.23%
Nc1ccc2cc3ccc(N)cc3nc2c1 | -15%
CO[C@H]1C[C@@H]2CC[C@@H](C)[C@@](O)(O2)C(=O)C(=O)N2CCCC[C@H]2C(=O)O[C@H]([C@H](C)C[C@@H]2CC[C@@H](O)[C@H](OC)C2)CC(=O)[C@H](C)/C=C(\C)[C@@H](O)[C@@H](OC)C(=O)[C@H](C)C[C@H](C)/C=C/C=C/C=C/1C [Rapamycin] | -7.58%
[2H]C([2H])([2H])C(O)(CCO[C@@H](C)[C@H]1CC[C@H]2/C(=C/C=C3/C[C@@H](O)C[C@H](O)C3=C)CCC[C@]12C)C([2H])([2H])[2H] [maxacalcitol] | 7.53%
COC(=O)/C=C/c1cc(O)ccc1O [erbstatin-analog] | -11.6%
CN1CCC[C@@H]1CCO[C@](C)(c1ccccc1)c1ccc(Cl)cc1 [Clemastine Fumarate] | 2.26%
O=C1[C@H]2CCCC[C@H]2C(=O)N1CCCCN1CCN(c2nsc3ccccc23)CC1 [Perospirone] | 13.7%
CC[N+](C)(CC)CCC[n+]1c(-c2ccccc2)c2cc(N)ccc2c2ccc(N)cc21 [propidium-iodide] | -3.16%
Oc1c(I)cc(Cl)c2cccnc12 | -3.28%
COc1cc(NC(=O)c2ccc(-c3ccc(Cl)cc3)o2)cc(OC)c1 | 7.22%
COCCN(C(=O)c1cc(OC)c(OC)c(OC)c1)c1nc(-c2ccccc2)cs1 [eact] | -1.76%
CN(C)CCOC1=Cc2ccccc2Sc2ccc(Cl)cc21 [zotepine] | -1.67%
CN(C)CCCN1c2ccccc2Sc2ccc(Cl)cc21 [Chlorpromazine HCl] | -2.69%
Cc1ccc(-c2ccc(C)cn2)nc1 [abametapir] | 0.52%
C=C1C(=O)O[C@H]2[C@H]1CC/C(C)=C\CC[C@@]1(C)O[C@@H]21 [Parthenolide ((-)-Parthenolide)] | -11.6%
COC(=O)Nc1nc2cc(C(=O)c3ccc(F)cc3)ccc2[nH]1 | -4.8%
C[C@@H]1CC(=O)NN=C1c1ccc(NN=C(C#N)C#N)cc1 | -2.62%
Nc1ccc2ncnc(NCCc3ccc(Oc4ccccc4)cc3)c2c1 | -2.79%
CC1=C(/C=C/C(C)=C/C=C/C(C)=C/C=C/C=C(C)/C=C/C=C(C)/C=C/C2=C(C)CCCC2(C)C)C(C)(C)CCC1 | -1.69%

Compound | relative growth recovery
c1ccc(C2(c3ccccc3)CC2=C2NCCN2)cc1 [cibenzoline] | -0.4%
C/C(=N/Nc1nnc2c(n1)[nH]c1c(C)cccc12)c1ccccn1 | -12.6%
Cc1ccc(/C=C2\CNC/C(=C\c3ccc(C)cc3)C2=O)cc1 | -12.6%
O=C(Nc1ccc2[nH]ccc2c1)c1ccccc1 | -0.01%
O=C(Nc1cc(C(F)(F)F)cc(C(F)(F)F)c1)Nc1c(Br)cc(Br)cc1-c1nnn[nH]1 | -4.01%
NC(=O)N1c2ccccc2CC(O)c2ccccc21 (stereo not drawn) [licarbazepine] | 0.095%
Oc1c(Cl)cc(Cl)cc1Sc1cc(Cl)cc(Cl)c1O | -1.73%
O=C(NC(NC(=S)Nc1ccc(F)c([N+](=O)[O-])c1)C(Cl)(Cl)Cl)C(c1ccccc1)c1ccccc1 (stereo not drawn) | -10.6%
C=C1/C(=C\C=C2/CCC[C@]3(C)[C@@H]([C@H](C)/C=C/[C@H](C)C(C)(C)O)CC[C@@H]23)C[C@@H](O)C[C@@H]1O [Ercalcitriol] | 6.62%
CCc1nc(N)nc(N)c1-c1ccc(Cl)cc1 | -0.245%
CC(=O)N(OCc1ccccc1)[C@@H]1c2cc(C#N)ccc2OC(C)(C)[C@H]1O | -0.925%
C[C@H]1[C@H](OC(=O)CCC(=O)O)O[C@@H]2O[C@@]3(C)CC[C@H]4[C@H](C)CC[C@@H]1[C@@]24OO3 | -9.71%
c1ccc(-c2ccc(C(c3ccccc3)n3ccnc3)cc2)cc1 (stereo not drawn) | -0.555%
COC(=O)C1=C(C)NC(C)=C(C(=O)OC(C)(C)CN(C)CCC(c2ccccc2)c2ccccc2)C1c1cccc([N+](=O)[O-])c1 (stereo not drawn) [lercanidipine] | 1.64%
Clc1ccc2c(N3CCN(CCCN4CCN(c5ccnc6cc(Cl)ccc56)CC4)CC3)ccnc2c1 | -1.17%
C=CCNc1c(O)cc2c(O)c1C[C@@H](C)C[C@H](OC)[C@H](O)[C@@H](C)/C=C(\C)[C@H](OC(N)=O)[C@@H](OC)/C=C\C=C(/C)C(=O)N2 [Retaspimycin (Hydrochloride)] | -10.9%
Oc1c(Cl)cc(Cl)c2cccnc12 | -0.1%
CC[C@H](CO)Nc1nc(Nc2cccc(-c3ccccn3)c2)c2ncn(C(C)C)c2n1 | -2.95%
CCCCC/N=c1/ccn(Cc2ccccc2)c2ccccc12 | -2.79%
